The structures appear in SMILES notation. In all, about 53,000 compounds went through this assay and about 900 (1.7%) showed an effect of 50% or more. The full list was thinned out, with strong results kept by preference.

The subject of the assay is Mycobacterium tuberculosis. Briefly: Cornell - Phenotypic assay to identify agents that inhibit growth of Mycobacterium tuberculosis. The format is functional. Set-up: scale not given: direction of the effect not stated beside the values. As to conditions: 10 mM as filed; unlikely as a test dose.
Turning to `CN1CCN(c2nc(-c3cnn(C)c3)cs2)CC1`, the “Percent Effect” value is on record as 19.22%.

With `CSCc1ccc(N2CCN(c3ccc(Cl)cn3)CC2)nc1`, the “Percent Effect” value was -11.59%.

With `O=S(=O)(Nc1cnc(N2CCCC2)nc1)c1ccc(C(F)(F)F)cc1`, the “Percent Effect” value was 101.9%.

Take `Cc1csc(CNc2cnn(C(C)C)c2)n1`: the “Percent Effect” value is recorded as -3.592%.

As for `CCOc1cccc2c1OCC(C(=O)NS(=O)(=O)c1cccs1)=C2`, the “Percent Effect” value worked out at 19.94%.

With `O=C(O)c1c(Cl)ncn1-c1cccc2ccccc12`, the “Percent Effect” value amounted to 19.97%.

In the case of `CC(C)C(NC(=O)c1cnc(N2CCOCC2)nc1)c1cccs1` (configuration not stated), the “Percent Effect” value was found to be 69.04%.

As for `COC(=O)C(NC(=O)c1ccc(NC2CC2)nc1)c1ccccc1` (configuration not stated), the “Percent Effect” value is 107%.

`Cc1cccc2c1cnn2CCC(=O)NCc1csc(C2CC2)n1`: the “Percent Effect” value is on record as 28.59%.

Turning to `CO[C@@H]1CN(C)S(=O)(=O)[C@@]12CCN(Cc1ccccc1)C2`, the “Percent Effect” value turned out to be 9.469%.

Consider `CN(C)c1cc(C2CCCNC2)ccn1.Cl.Cl` (configuration not stated), for which the “Percent Effect” value is given as 40.71%.

`O=S(=O)(c1cccnc1)N1CCN(Cc2nc(-c3ccco3)cs2)CC1`: the “Percent Effect” value amounted to 31.36%.

As to `Cc1nn(CC(C)C)c(N(C)C)c1CNCc1ccnn1C`, the “Percent Effect” value is -14.58%.

Regarding `CN1CCN(c2nsc(-c3cccnc3)c2C#N)CC1`, the “Percent Effect” value was -23.91%.

`CN1CCC(NC(=O)Nc2ccc(F)c(-n3cccc3)c2)C1=O` (configuration not stated): the “Percent Effect” value was 84.66%.

As for `Cc1nnc(NCc2ccc(N3CCC(CO)CC3)cc2)c(C#N)c1C`, the “Percent Effect” value was -12.64%.

For the compound `COCCNC(=O)c1ccccc1-n1cc(CN)cn1`, the “Percent Effect” value is listed as -18.17%.

With `Cc1cc(CC(C)Nc2nc(-c3cccnc3)nc3c2CNC3)[nH]n1` (configuration not stated), the “Percent Effect” value is recorded as -19.02%.

Turning to `COc1cc(N2CCC3(CCN(Cc4csc(C)n4)C3)CC2)ncn1.O=C(O)C(F)(F)F`, the “Percent Effect” value is listed as 24.59%.

As for `COCCC(=O)N1Cc2nc3c(C)c(-c4cccs4)nn3c(O)c2C1`, the “Percent Effect” value is 39.74%.

In the case of `Cc1cc(C(=O)Nc2cccn(Cc3ccc(F)cc3)c2=O)no1`, the “Percent Effect” value was 24.65%.

Consider `Cc1[nH]c2nc(CNc3ccccc3Cl)nn2c(=O)c1C`, for which the “Percent Effect” value is recorded as 13.95%.

For the compound `Cc1cc(C(N)=O)ccc1NC(=O)c1nc(N2CCCC2)ncc1Cl`, the “Percent Effect” value is 105.8%.

With `CCOC(=O)C1=NOC(Cc2cc(OC)c3c(c2)OCO3)C1` (configuration not stated), the “Percent Effect” value turned out to be 94.96%.

Turning to `Cc1cnc(-c2nc(O)c3c(n2)CN(C(=O)C2CCOC2)CC3)cn1` (configuration not stated), the “Percent Effect” value was 13.55%.

Consider `O=C(O)C(F)(F)F.O=C1[C@H]2CN(CC3CC3)C[C@H]2CN1Cc1cccc(F)c1`, for which the “Percent Effect” value is 9.244%.

For the compound `CC(C)=CCN1CCC2(CC1)CC(=O)N(Cc1cc(F)cc(F)c1)C2`, the “Percent Effect” value is given as 20.01%.

On to `Cc1cc(N2CCC(Cc3ccccc3)CC2)nc(-c2ccncc2)n1`, for which the “Percent Effect” value stood at 82.9%.

Take `CSCC[C@H](NC(=O)Cn1ccc2c(Br)cccc21)C(=O)O`: the “Percent Effect” value was 5.043%.

On to `CC(C)c1cc(C(=O)NCC2CCCN(c3ncccn3)C2)n(C)n1` (configuration not stated), for which the “Percent Effect” value is on record as 10.83%.

For `COCCn1ccc2c(C(=O)Nc3nc4c(s3)CCC4)cccc21`, the “Percent Effect” value is listed as 15.95%.

On to `CC(C)N1CCCC(c2cc(C(F)(F)F)nc3nccn23)C1` (configuration not stated), for which the “Percent Effect” value came out at 55.76%.

For `CCOC(=O)[C@]12CCCN(Cc3cccs3)C[C@H]1CN(CCOC)C2.O=C(O)C(F)(F)F.O=C(O)C(F)(F)F`, the “Percent Effect” value is reported as 11.02%.

Take `O=C(CN1CCc2cncnc2C1)Nc1ccc(Cl)cn1`: the “Percent Effect” value was -14.12%.

Regarding `CS(=O)(=O)N1CCCCCC1c1cc(-c2ccc(F)cc2)no1` (configuration not stated), the “Percent Effect” value came to 7%.

As for `CC(C)OCCn1nnnc1Cc1ccc(Br)cc1`, the “Percent Effect” value turned out to be 80.17%.

Turning to `COc1ccc(OC)c(CN(Cc2ccco2)Cc2[nH]cnc2C)c1.O=C(O)CC(O)(CC(=O)O)C(=O)O`, the “Percent Effect” value was determined as 50.25%.

`COc1ccc(NC(=O)Cn2nc(C)c(C)cc2=O)c(OC)c1`: the “Percent Effect” value is on record as 11.71%.

For `Cc1nc(NCc2ccccc2)cc(C(C)Cn2nc(C)c(C)c2C)n1` (configuration not stated), the “Percent Effect” value is on record as 27.52%.

Regarding `CC1(C)OC(=O)N(CC(=O)N2CCC(c3ccccc3F)C2)C1=O` (configuration not stated), the “Percent Effect” value turned out to be 22.76%.

With `Cc1cnn(CC2CN(CCc3cccs3)CCO2)c1` (configuration not stated), the “Percent Effect” value is given as 13.16%.

As for `CO[C@H]1CCN(c2nnc(C)s2)C[C@@H]1Cc1ccccc1.O=C(O)C(F)(F)F`, the “Percent Effect” value was 35.25%.

On to `CCCc1cc(C(=O)NCCC2=CCCCC2)[nH]n1`, for which the “Percent Effect” value is reported as 32.79%.

For `O=C(COc1ccc2c(c1)CCC2)N1CCOCC1c1ncon1` (configuration not stated), the “Percent Effect” value turned out to be 12.9%.

Regarding `CCn1cc2c(n1)CN(Cc1sccc1C)CC2COCC1CC1.O=C(O)C(F)(F)F` (configuration not stated), the “Percent Effect” value turned out to be 57.43%.

In the case of `O=c1c2ccccc2nc2n1C(CSc1ccc(Br)cc1)CN2` (configuration not stated), the “Percent Effect” value was determined as 19.98%.

Consider `CN(C)c1nccc(C2CCN(c3ncccn3)CC2)n1`, for which the “Percent Effect” value is 38.24%.

In the case of `COc1c(CC2CC(CO)=NO2)c(Br)c2c(c1OC)OCO2` (configuration not stated), the “Percent Effect” value is -3.025%.

In the case of `O=C(CCc1ccsc1)Nc1cccnc1N1CCCC1`, the “Percent Effect” value amounted to 8.029%.

As to `COCCCN(C)c1nc(-c2ccncc2)nc2c1CCN(C(C)=O)C2`, the “Percent Effect” value is on record as -26.88%.

For `CC(=O)N1CCC2(CCN(Cc3ccc(Cl)c(C(F)(F)F)c3)CC2)C1`, the “Percent Effect” value stood at 43.5%.

For the compound `CCNc1ncc(C(=O)NCc2ccc3nsnc3c2)cn1`, the “Percent Effect” value stood at 105.6%.

As to `CCc1nc2ccccc2c(=O)n1CC1(O)CCN(CC(=O)OC)CC1`, the “Percent Effect” value is on record as 13.86%.

On to `COCC1CCN(C(=O)c2cn(Cc3ccccc3C(F)(F)F)nn2)C1` (configuration not stated), for which the “Percent Effect” value is 62.81%.

As to `Cl.Cn1ccnc1CNC(=O)c1ccnc(C2CCNCC2)c1`, the “Percent Effect” value is -5.824%.

Regarding `CN(C)c1nc2n(c(=O)n1)CCN2C(=O)Nc1cccc(Cl)c1`, the “Percent Effect” value amounted to -1.647%.

Regarding `O=C(NCC1CCCO1)Nc1nnc(C(F)(F)F)s1` (configuration not stated), the “Percent Effect” value came to 1.87%.

Turning to `Cl.Cl.O=C1NC2(CCNCC2)CC1c1ccncc1` (configuration not stated), the “Percent Effect” value is reported as -12.16%.

As to `CCS(=O)(=O)N1C[C@H]2CN(CC3CC3)C(=O)[C@H]2C1`, the “Percent Effect” value came to -29.96%.

In the case of `COC(=O)C(NC(=O)Nc1ccc(C(C)=O)cc1)C(C)C` (configuration not stated), the “Percent Effect” value is on record as 6.824%.

For the compound `COc1cc(CNCc2c(C)nn(C)c2N(C)C)ccc1C`, the “Percent Effect” value is listed as 13.2%.

As for `COCCc1noc(C2CCN(C(=O)Nc3cccs3)CC2)n1`, the “Percent Effect” value was 17.42%.

`COC(=O)c1ccc(C(=O)NCc2ccc(Br)cc2)cn1`: the “Percent Effect” value is recorded as 95.13%.

With `O=C(c1cc(COc2ccc3c(c2)OCO3)[nH]n1)N1CC=CC1CO` (configuration not stated), the “Percent Effect” value is given as 46.2%.

For the compound `Cc1cc(C)n(CC2CCCN2CCCc2nc3ccccc3o2)n1` (configuration not stated), the “Percent Effect” value is listed as 14.18%.

For the compound `Cc1noc(-c2cnc(NCC3CCCO3)nc2-c2ccco2)c1C` (configuration not stated), the “Percent Effect” value is given as 34.64%.

`CC(C)CN1C[C@H]2CCN(C(=O)NC3CCCC3)CC[C@H]2S1(=O)=O`: the “Percent Effect” value is 15.88%.

The values above are taken from ChEMBL document CHEMBL3988442, “University of Dundee, Small-Polar-MMV Screening Library” (2021).
